The panel holds about 79,000 compounds, 15% with a hit somewhere; the sample as a whole holds those more often. Activity calls are given as the source filed them. No stated cut-off is given here; in the data, active means growth inhibition above about 70%; inactive means the rest.
Experiments:
[1] = NCI Yeast Anticancer Drug Screen. Data for the rad50 strain (AID 155);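 further: 0% = growth of vehicle-only cultures of the same strain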; conditions: S. cerevisiae rad50 strain growth inhibition; at 50.0 µM; active compounds read high
Summary of the method: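 Yeast carrying a defined DNA repair defect were exposed to test compounds, and growth was compared with vehicle-treated controls to give percent inhibition.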

[2] = NCI Yeast Anticancer Drug Screen. Data for the mec2-1 strain (AID 157); conditions: S. cerevisiae mec2-1 strain, at 50.0 µM, active compounds read high
Summary of the method: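 mec2-1 yeast strain, carrying an alteration in DNA damage repair or cell cycle control, was exposed to compounds; growth inhibition was measured relative to vehicle-treated controls.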

[3] = NCI Yeast Anticancer Drug Screen. Data for the sgs1 mgt1 strain (AID 161);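 further: 0% = growth of cultures given vehicle only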; conditions: S. cerevisiae sgs1 mgt1 strain, at 50.0 µM, active compounds read high
Summary of the method: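 Growth of a repair-deficient yeast mutant was monitored after compound treatment and expressed as inhibition relative to vehicle-treated cultures.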

[4] = NCI Yeast Anticancer Drug Screen. Data for the cln2 rad14 strain (AID 165);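 further: 0% = growth equal to vehicle treated cultures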; conditions: S. cerevisiae cln2 rad14 strain, at 50.0 µM, active compounds read high
Summary of the method: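 Yeast carrying cln2 and rad14 alterations (cell cycle control and DNA damage repair) were exposed to compounds. Growth inhibition was measured against vehicle-treated controls.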

[5] = NCI Yeast Anticancer Drug Screen. Data for the bub3 strain (AID 167); conditions: S. cerevisiae bub3 mutant strain, at 50.0 µM, active compounds read high
Summary of the method: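 Compounds were applied to a genetically altered yeast strain carrying a cell-cycle control defect. Growth inhibition was scored against vehicle-treated controls.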

[6] = NCI Yeast Anticancer Drug Screen. Data for the mlh1 rad18 strain (AID 175); conditions: S. cerevisiae mlh1 rad18 strain growth inhibition; at 50.0 µM; active compounds read high
Summary of the method: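 Growth inhibition of the yeast strain was measured after compound exposure and expressed relative to vehicle-treated controls. The strain carries defined defects in DNA damage repair.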

Measured: growth inhibition

O=C(CNC(=O)OCc1ccccc1)NCCNCCNC(=O)CNC(=O)OCc1ccccc1
inactive: [1] -26.9% | [2] 6.7% | [3] -5.65% | [4] 36.2% | [5] 8.45% | [6] -0.4%

CN=S(=O)(OC/C=C/COS(=O)(=NC)c1ccc(C)cc1)c1ccc(C)cc1 (stereo not drawn)
inactive: [1] -17.9% | [2] -21.9% | [3] -24.1% | [4] -8.55% | [5] -10.4% | [6] -26.3%

CCCCCCCC(=O)N(CC)CC
inactive: [1] 13.5% | [2] -4.05% | [3] 25.4% | [4] -17.1% | [5] 1.6% | [6] 8.75%

CC(C)(CO)[C@@H](O)C(=O)NCCC(=O)O
inactive: [1] -27.5% | [2] -45.9% | [3] -10.2% | [4] 15.4% | [5] -27% | [6] -23.9%

COc1ccc(/C=N/N2CN(C(C)C(=O)O)C(C)(O)N=C2N)cc1OC (stereo not drawn)
inactive: [1] -14.2% | [2] -33.8% | [3] -20.7% | [4] -8.95% | [5] -25.6% | [6] -50.8%

N=c1oc2cc(O)ccc2cc1C(=O)NCc1ccccc1
inactive: [1] 17.8% | [2] 27.4% | [3] -2.9% | [4] 20.4% | [5] -8.25% | [6] -7.15%

CC1(Nc2ccccc2)OC(=O)c2ccccc21 (stereo not drawn)
inactive: [1] -14.2% | [2] -13.7% | [3] -15.4% | [4] -8.85% | [5] -7.4% | [6] -0.85%

O=C(CN1C(=O)c2ccccc2C1=O)OCC1CCCN2CCCCC12 (stereo not drawn)
inactive: [1] 16.6% | [2] -3.3% | [3] 4.9% | [4] -3.55% | [5] -6.25% | [6] -29.4%

CNc1ccccc1C
inactive: [1] 37.6% | [2] -15.4% | [3] -8.1% | [4] -82.1% | [5] 18.9% | [6] 23%

Cc1cncc(NS(=O)(=O)c2ccc(N)cc2)n1
inactive: [1] 0.7% | [2] 8.7% | [3] -5.45% | [4] -13.9% | [5] 10% | [6] 6.9%

O=[N+]([O-])c1ccc(N=Nc2c(S(=O)(=O)O)cc3cc(S(=O)(=O)O)ccc3c2O)c([N+](=O)[O-])c1
inactive: [1] 24.3% | [2] 0.9% | [3] 30.9% | [4] 31.3% | [5] 32.1% | [6] 20.2%

COc1ccc(/C=C2\CCN=C2c2ccccc2)cc1OC
inactive: [1] -1.65% | [2] -1.85% | [3] 2.85% | [4] -23.3% | [5] 4.4% | [6] 2.65%

CC(NNC(=S)N1CCCCCC1)c1cccc[n+]1[O-] (stereo not drawn)
inactive: [2] 8.3% | [5] 14.3% | [6] 33.6%
active: [1] 97.4% | [3] 96.5% | [4] 97.6%

O=C(Nc1ccc(Br)cc1)C(=O)C(C(=O)c1ccccc1F)C1OC(=O)c2ccccc21 (stereo not drawn)
inactive: [1] -17.6% | [2] -1.65% | [3] -13.8% | [4] -50.9% | [5] -5.4% | [6] 7%

N#CN1CCC2CC(=O)CCC2C1 (stereo not drawn)
inactive: [1] 6.2% | [2] 2.95% | [3] -6.5% | [4] 5.75% | [5] 0.75% | [6] -10.6%

O=C1c2cccc3cc([N+](=O)[O-])cc(c23)C(=O)N1CCNCCNCCNCCN1C(=O)c2cccc3cc([N+](=O)[O-])cc(c23)C1=O
active: [1] 86% | [2] 89% | [3] 89.3% | [4] 90.2% | [5] 89.2% | [6] 90.9%

C[Si](C)(CCCOCC1CO1)O[Si](C)(C)CCCOCC1CO1 (stereo not drawn)
inactive: [1] 26.9% | [2] -29.4% | [3] -5.05% | [4] 17.6% | [5] -8.4% | [6] -31.1%

COc1ccc2c(c1O)-c1cccc3c1C(C2)N(CCOCCCl)CC3 (stereo not drawn)
inactive: [1] 28.4% | [2] -12.8% | [3] -19.9% | [4] 12.9% | [5] 3.15% | [6] -8.85%

COC(C)CCOC(=O)c1ccccc1C (stereo not drawn)
inactive: [1] 10% | [2] -6.1% | [3] 0.8% | [4] -21.8% | [5] 24.9% | [6] 3.2%

CCN(CC)Cc1cc(Oc2ccc(O)c(CN(CC)CC)c2)ccc1O
inactive: [1] 11.1% | [2] 8.5% | [3] 3.65% | [4] -22.7% | [5] 11.6% | [6] -4.4%

CS1(C)=NC(=O)C2=C(N=1)c1ccccc1S2(=O)=O
inactive: [1] -10.9% | [2] -6% | [3] -19% | [4] -19.6% | [5] 1.85% | [6] -7.85%

O=c1[nH]c(O)c(/C=N/C(=S)NCc2ccccc2)c(=O)[nH]1
inactive: [1] -41% | [2] -37.9% | [3] -26.1% | [4] 5.9% | [5] -0.55% | [6] -12.3%

CN(C)CC(=O)c1c[nH]c(=O)[nH]c1=O
inactive: [1] 11.3% | [2] -49.1% | [3] -13.4% | [4] -63.2% | [5] -1.65% | [6] -8.55%

CC1(C)OCC(C2OC3OC(C)(C)OC3C2c2ccccc2)O1 (stereo not drawn)
inactive: [1] -3.55% | [2] -9% | [3] -31.1% | [4] 1.4% | [5] -2.8% | [6] 2.2%

O=C1c2ccccc2S(=O)(=O)c2cc(-c3nn[nH]n3)ccc21
inactive: [1] -2.6% | [2] -29.8% | [3] -22.8% | [4] 0.6% | [5] -13.7% | [6] -48%

O=C(O)CO.[NH2-].[NH2-].[Pt+2]
inactive: [1] -10.1% | [2] -17.8% | [3] -4.85% | [4] -14.9% | [5] -20.2% | [6] -18.2%

O=C(O)c1cccc(C(=O)O)[n+]1[O-]
inactive: [1] 6.05% | [2] -22.6% | [3] -17.8% | [4] 2.4% | [5] -11.8% | [6] -10%

O=C(NCCc1ccccc1)c1ccc(Cl)cc1
inactive: [1] 6.25% | [2] 9.8% | [3] 9.9% | [4] 10.8% | [5] 26% | [6] 1.5%

O=C1CSSCC(=O)NCCCN1
inactive: [1] 2.25% | [2] 1.15% | [3] -5.35% | [4] 0.8% | [5] 2.55% | [6] 28.2%

CCOC(=O)c1ccc(NC(=S)N2CCOCC2)cc1
inactive: [1] 13.1% | [2] 6.8% | [3] 14.8% | [4] 8.7% | [5] 2.55% | [6] -2.8%

CC(=O)Nc1ccc(S(=O)(=O)NC(=O)NC(C)C)cc1
inactive: [1] -4.2% | [2] -26.4% | [3] -2.4% | [4] 20% | [5] 3% | [6] 14.3%

CC(O)C1OC(O)C2OC(C)(C)OC12 (stereo not drawn)
inactive: [1] 20.1% | [2] 17.4% | [3] 16.4% | [4] -4.35% | [5] 14.6% | [6] 7.9%

COc1ccc(/C=N/NC(=O)O)cc1
inactive: [1] 4.55% | [2] -5.35% | [3] -24% | [4] -12.3% | [5] -32.5% | [6] -18.4%

ON(CCc1ccncc1)Cc1ccccc1
inactive: [1] 1.6% | [2] -31.1% | [3] -20.1% | [4] 2.95% | [5] -56.3% | [6] 15.5%

O=C(O)c1c[nH]c2c(ccc3[nH]cc(C(=O)O)c(=O)c32)c1=O
inactive: [1] -14.1% | [2] -36.4% | [3] -33.2% | [4] -32.2% | [5] -40.7% | [6] -13.6%

C=C(C)CN(CC(=C)C)C(C)=O
inactive: [1] 5.7% | [2] -17.7% | [3] -15.4% | [4] -6.15% | [5] -16.3% | [6] -5.85%

CC1COC(C(C)c2ccccc2)O1 (stereo not drawn)
inactive: [1] -0.05% | [2] -18.4% | [3] -10.8% | [4] -35.2% | [5] -29.9% | [6] 6.1%

CC(=O)c1ccccc1Cc1cccc2c(Cl)cccc12
inactive: [1] 4.55% | [2] 6.05% | [3] 10.1% | [4] -0.95% | [5] 1.85% | [6] 18.6%

Reference: PubChem BioAssay (NCI)
